According to PubChem BioAssay AID1347416 (National Center for Advancing Translational Sciences (NCATS), 2020):
Among all 4,100 compounds or so, about 1,600 (39%) were called active. Not shown: some 25% with an inconclusive outcome. The call rests on the fitted dose curve; in most records, active means well fitted inhibition curve with a large enough effect; inconclusive means small, poorly fitted or top-dose-only effect; inactive means no such curve, though single readings can be large or run the other way. Some of the results follow.

Experiment: qHTS Validation assay for Inhibitors of Plasmodium falciparum Dd2 growth in vitro; further: nearly all actives have a fitted effect of over 70% in size
Settings: P. falciparum Dd2 in RBCs, SYBR Green growth, 72 h; series mostly up to 28.7 µM; activity change, negative = inhibition: at the top concentration
Excerpt: Malaria, a parasitic disease spread to humans through the bite of a Plasmodium infected Anopheles mosquito, continues to be a global health burden affecting millions of people, with an estimated 228 million cases and 405,000 deaths in 2018. Concerns about safety and limitations of current antimalarial treatments strongly emphasize the need to develop new therapeutic options. The scarce number of chemotypes and validated drug targets with efficacy against the liver stage, have hindered development of new antimalarials. To address this, a chemoprophylactic drug discovery effort was conducted through a combined phenotypic high-throughput asexual blood stage and liver stage screen, providing a robust foundation to identify liver-stage active lead chemotypes. Compounds were initially screened against Plasmodium falciparum Dd2 strain parasites using a in vitro SYBRGreen-1 based 72 hr proliferation assay to identify novel chemotypes to advance to liver stage assays. NIH/NCATS Early Translation Branch Assay Submitter (PI): Anton Simeonov Ph.D.
[…] Assay Protocol: PROTOCOL TABLE (as described by Inglese et al., 2007) SEQUENCE No. (e.g., 1, 2, 3, etc.); PARAMETER (e.g., Cells, Incubation, Reagent, etc.); VALUE; DESCRIPTION SEQUENCE, Parameter, Description 1; Reagent; 3 uL complete malaria growth medium, 1536 TC treated Black clear bottom plate 2; Controls; 23 nL positive control artesunate (300 nM final) to column 1; Neutral control DMSO to columns 2-4 3; Compound; 23 nL of compounds in dose response concentration (29 uM to 0.5 nM final) 4; Reagent; 5 uL malaria infected red blood cells (2.5% hematocrit final, 0.3% parasitemia 5; Time; 72 hours at 37C (5% O2, 5% CO2, 90% N2; 95% Rh) 6; Reagent; 2 uL lysis buffer/SYBRGreen-1, 25 sec shake immediately following dispense 7; Time; ~16 hours at 37C (5% O2, 5% CO2, 90% N2; 95% Rh) 8; Detector; EnVision (PerkinElmer) bottom read at 485/14nm excitation and 535/25 nm emission NOTES (numbers refer to sequence above): 1; Complete Malaria Growth Media: 1X RPMI-1640 w/L-glutamine, 5.5g/L Albumax II, 367 uM Hypoxanthine, 25 mM HEPES, 0.25% Sodium Bicarbonate, 35 uM Gentamicin sulfate 2; Controls were added using the Kalypsis Pintool (Wako USA) equipped with 1536 pinhead 3; Compounds were added in a 7-point, titration with a high final concentration of 29 uM by Pintool from seven inter-plate titrations of library plates and two DMSO control plates at the beginning and end (see Yasgar et al., 2008). 4; Red blood cells infected with Plasmodium falciparum Dd2 parasites were used. 6; Lysis buffer: 20 mM Tris-HCl, 10 mM EDTA, 0.16% Saponin, 1.6% Triton-X, 10X SYBR Green. REFERENCE: Inglese J, Shamu CE, Guy RK. 2007. Reporting data from high-throughput screening of small-molecule libraries. Nat Chem Biol. doi:10.1038/nchembio0807-438 Yasgar A, Shinn P, Jadhav A, Auld D, Michael S, Zheng W, Austin CP, Inglese J, Simeonov A. 2008. Compound Management for Quantitative High-Throughput Screening. J Lab Autom 13:79-89. doi:10.1016/j.jala.2007.12.004
On the % scale 0 is the no-effect control and ±100 the full control effect; potency means the concentration at half of the fitted maximal effect.

Potency, active:
CCCC(=O)NC(c1ccccc1)c1ccc2cccnc2c1O (stereo not given) 6.68 µM
O=C(c1ccc2c(c1)OCO2)N1CCC2(CC1)COc1ccccc1CN2 5.31 µM
COc1cccc(-c2cc(C(=O)Nc3cc(Cl)ccc3O)on2)c1 4.73 µM
CCC1=Nc2cc(C(=O)NCc3ccco3)ccc2Sc2ccc(C)cc21 8.41 µM
COc1ccc(-c2cc(C[C@@H]3CC[C@H](O)[C@@H](CNCc4ccccc4OC)O3)no2)cc1 3.44 µM
CC(C)c1ccc(CC(=O)N2CCCc3ncc(C(=O)NCCc4c[nH]c5ccccc45)cc32)cc1 15 µM
CCN1CCC(Nc2ccnc3cc(Cl)ccc23)CC1 0.188 µM
CCOC(=O)N1CCc2c(sc3c2c(=O)n(CCc2ccccc2)c(=O)n3Cc2c(F)cccc2Cl)C1 2.66 µM
COc1ccc(C2=C(Nc3ccccc3)c3ccccc3C2=O)cc1 9.44 µM
CC(C)CCN1CCn2c(nn(-c3ccc([N+](=O)[O-])cc3)c2=O)C1 17.2 µM
COCC(C)n1c(C)cc(C(=O)CSc2nnc(Nc3ccccc3F)s2)c1C (stereo not given) 2.99 µM
COc1ccc(CNCc2cc3c(C(C)(C)C)nn(-c4ccccc4)c3[nH]c2=O)cc1 0.842 µM
COc1cc(O)c(C(CCN2CCCC(C)C2)c2ccc3c(c2)OCO3)c(OC)c1 (stereo not given) 0.531 µM
CCOC(=O)c1c(C)[nH]c2c1-c1ccccc1C(=O)C2=O 2.37 µM
COC(=O)[C@@H]1Cc2c([nH]c3ccccc23)[C@H]2C[C@H](N3CCCCC3)C[C@@H](c3ccccc3F)N21 5.96 µM
Cc1cnc(CC2CCCN(S(=O)(=O)c3ccccc3)C2)n1CC1CC1 (stereo not given) 6.68 µM
COc1ccc(Oc2c(C(F)(F)F)oc3c(CN4CCCC(C)C4)c(O)ccc3c2=O)cc1 (stereo not given) 2.37 µM
COc1cc(Cl)c(NC2=CC(=O)C(=O)c3ccccc32)c(OC)c1 1.68 µM
CC(C)CCN1CCC(N2CCN(S(=O)(=O)c3ccc4c(c3)CCCC4)CC2)C1=O (stereo not given) 9.44 µM
O=C(Nc1ccc2c(N3CCOCC3)ncnc2c1)c1ccc(Br)o1 2.66 µM

Activity change, negative = inhibition, inactive:
COc1ccc(C(=O)N2CCN3C(=O)N(C4CCOCC4)C[C@H]3C2)cc1 0% [at 43.1 µM]
Cc1nc(NCc2ccccc2)[nH]c(=O)c1CCC(C)C -0.527%
CCCc1nnc([C@H]2CCN(C(=O)c3ccccc3)C2)o1 -19.5% [at 57.5 µM]
CCOC(=O)c1ccc(NC(=O)Cn2c(-c3cnccn3)nc(C)c(CCO)c2=O)cc1 0%
Cc1ccc(-c2cc3c(=O)n(CCNC(=O)c4ccc[nH]c4=O)ccn3n2)cc1C -19.5%
O=C(Cn1c(-c2ccccc2)noc1=O)NCc1ccccc1 8.85%
Cc1noc(-c2ccn3c(CNC(=O)c4ccccc4Cl)nnc3c2)n1 10.4%
CNC(=O)N1CCC(Cc2nncn2C(C)C)C1 (stereo not given) 21.1%
O=C(Cn1c(=O)c2cccn2c2cccnc21)NCc1ccccc1F 21.9%
CCc1cccc(NC(=O)C(Cc2ccccc2)NS(=O)(=O)c2ccc3c(c2)oc(=O)n3C)c1 (stereo not given) 5.42%
CCN1CCC(OCCCNC(=O)C2(CCO)CC23CCOCC3)CC1 (stereo not given) 10.7%
CC(=O)Nc1cccc(-c2ccnc(-c3nnc(C)n3Cc3ccccc3)c2)c1 -23% [at 43.1 µM]
CC(C)[N+](C)(C)CC(O)COc1cccc2ccccc12 (stereo not given) 32.3%
COc1ccc(NC(=O)c2cccc3c2CCN3C(=O)Nc2ccc(F)cc2)c(C)c1 -18.7%
O=C(NC1CC1)C1COC2(CCN(C(=O)c3ccc(F)cc3)CC2)N1C(=O)c1cccc(F)c1 (stereo not given) -4.58%
Cc1noc(-c2cccn3c(CNC(=O)c4cccc(N(C)C)c4)nnc23)n1 -9.65%
CC(C)c1ccc(OCc2ccc(C(=O)O)o2)cc1 -2.28%
O=C(Nc1ccc(Cl)cc1)c1nc2c(o1)CCN(Cc1ccc(F)cc1F)CC2 -4.48% [at 43.1 µM]
O=C(N[C@H]1CCN2C(=O)c3ccccc3NC(=O)[C@@H]2C1)c1cccs1 27.3% [at 43.1 µM]
O=C(O)C[C@@H]1CCN(C(=O)C2CCCCC2)C[C@@H]1CCN1CCOCC1 0% [at 43.1 µM]
CC(C)CCNC(=O)c1ccc2c(c1)CC(=O)N2Cc1ccccc1 1.52%
CCN(CC)c1ccc(C(=O)N2CCCC(n3cc(-c4noc(C)n4)nn3)C2)cc1 (stereo not given) -5.7%
COc1ccc(S(=O)(=O)N2CCCC(Cc3noc(-c4ccncc4)n3)C2)cc1 (stereo not given) 4.86%
O=C1NCc2ccccc2CC12CCN(Cc1ccccc1F)CC2 9.53%
O=C1NC2(CCN(C(=O)c3cccnc3)CC2)Oc2ccccc21 34.6% [at 43.1 µM]
Cc1nc(C)c(C(=O)NCC2CCCCC(=O)N2)s1 (stereo not given) 10%
CCOC(=O)c1cccc(NC(=O)N2CC[C@@H](CC(=O)N[C@@H](CO)CC(C)C)[C@@H](CC)C2)c1 -15.6%
CN(C)C(=O)N1CCCC(C(=O)NCc2nc(C3CCCCC3)no2)C1 (stereo not given) 36.9%
Cc1nc2cc(N3CCCC(C(=O)NCCN4CCCCCC4)C3)cnc2nc1C (stereo not given) -6.29%
COc1ccccc1C(=O)NCc1nnc2ccc(-c3ccc(C)cc3)nn12 0%
